# PP5 primary: PP5 (human) phosphatase inhibition | P53041 | purified PP5c, OMFP substrate fluorescence | inhibition, % at 6.7 µM | 0.18% of 320,000 active;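 active means inhibition above the campaign's mean inhibition across all tested compounds plus 3 SD, cut at about 9.5% in these data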;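 further: 0% = DMSO only and 100% = 100 µM cantharidin control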
# Target sequence (P53041 whole entry, looked up): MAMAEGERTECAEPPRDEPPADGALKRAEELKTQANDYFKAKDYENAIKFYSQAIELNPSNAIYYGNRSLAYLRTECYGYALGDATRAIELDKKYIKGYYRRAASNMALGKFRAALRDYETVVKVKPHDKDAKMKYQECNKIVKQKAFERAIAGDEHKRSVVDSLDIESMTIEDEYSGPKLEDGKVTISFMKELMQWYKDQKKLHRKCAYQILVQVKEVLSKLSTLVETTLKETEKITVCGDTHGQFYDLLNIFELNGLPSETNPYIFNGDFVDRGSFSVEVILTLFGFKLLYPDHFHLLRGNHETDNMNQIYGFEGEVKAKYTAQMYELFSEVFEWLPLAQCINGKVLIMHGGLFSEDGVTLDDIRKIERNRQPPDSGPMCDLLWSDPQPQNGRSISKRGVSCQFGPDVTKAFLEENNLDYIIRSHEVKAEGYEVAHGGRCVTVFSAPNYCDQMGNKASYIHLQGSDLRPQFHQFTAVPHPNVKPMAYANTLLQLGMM
# Mdm2-MdmX inh: human Mdm2/MdmX binding inhibition; O15151+Q00987; SaOS-2 split-luciferase Mdm2/MdmX complementation, luminescence; inhibition, % at 8 µM; 3% of 330,000 active; AID 485346;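 active means inhibition of at least 50% at 8 µM in the primary screen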
# CSC inhib: blocks cancer stem cells; cancer stem cell-like cells viability, luminescence; inhibition, % at 7.5 µM; 1.1% of 300,000 active; in the data active means inhibition above about 75%; inconclusive means no clear call, values can overlap the other calls; tested in HMLE shEcad cells
# Calb FLC: C. albicans growth modulation with fluconazole; C. albicans CaCi-2 (fluconazole-resistant clinical isolate) + fluconazole, Alamar Blue growth, 48 h; growth inhibition, % (concentration not given with the values); 0.57% of 300,000 active; AID 1979;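 active means growth inhibition above about 58% in most replicates, limit read from the data, passing the limit was not always enough; inconclusive means exactly half the replicates above a set limit; inactive means most replicates below a set limit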;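 further: all wells also contain fluconazole at 8 µg/ml as a sub-toxic cotreatment; 0% = median of DMSO wells and 100% = median of geldanamycin control wells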
# PP1 inh: blocks human PP1-alpha phosphatase, a PP5 counter-screen; purified PP1alpha, OMFP fluorescence; inhibition, % at 6.7 µM; 0.9% of 320,000 active;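 active means inhibition above the mean inhibition of all tested compounds plus 3 SD, computed separately for each screening campaign, cut at about 15% in these data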
# Beta cell apopt: blocks beta cell apoptosis | AID 435005 | INS-1E cytokine-induced death, ATP luminescence, 48 h; percent of positive-control rescue, neutral wells zero | protection from apoptosis, % (test concentration not listed) | 0.8% of 300,000 active;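 active means Every replicate reaches about 75%, or at least half do and their mean reaches it too, limit read from the data; inconclusive means At least half of replicates reach the limit but their mean does not; inactive means Under half of replicates reach the limit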;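 further: 0% = cytokine-treated negative control wells and 100% = positive control rescue; higher means more ATP so stronger rescue from cytokine killing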
# * marks the source's active call; other numbers are inactive results; ? = inconclusive; . = no result given. Rows were chosen to be rich in hits. Some 4.9% of all compounds tested hit in one or more screens of this group.
SMILES,PP5 primary,Mdm2-MdmX inh,CSC inhib,Calb FLC,PP1 inh,Beta cell apopt
COc1cccc(CN2CC(C(=O)NCCC3=CCCCC3)CCC2=O)c1 (configuration not stated),1,-5,-7,5,-2,-2
O=C(O)c1ccc(N=NNc2cccc([N+](=O)[O-])c2)cc1,-2,-17,24,19,-2,-4
COc1ccc2c(c1)c(/C=C/c1cc[n+](C)cc1)cn2C,-1,5,-25,81*,4,49
Fc1cccc(Cl)c1CNc1ccc(N2CCCC2)cc1,3,-11,6,7,17*,51
FC(F)(F)c1cccc(NC(=S)NNC(=S)Nc2cccc(C(F)(F)F)c2)c1,4,44,110*,-5,3,97*
O=C(O)c1cc(-c2cccnc2)nc2ccc(Br)cc12,1,-6,25,-6,3,-3
Cc1ccc(S(=O)(=O)N2CCC(C(=O)OCC(=O)NC(C)c3ccc(F)cc3)CC2)cc1C (configuration not stated),3,1,-17,.,-4,4
COC(=O)c1c(NC(=O)Cc2cccs2)sc2c1CCC(C)C2 (configuration not stated),2,-9,80*,-8,0,0
COc1ccc(Br)c(C(=O)N2CCN(S(=O)(=O)c3cccs3)CC2)c1,-1,4,2,-5,-2,-2
CN(C)C(=O)c1ccc(NC(=O)CSc2nnc(-c3cccs3)n2N)cc1,0,-20,-1,.,1,-8
COc1ccc(Cn2nnnc2C(C(C)C)N(Cc2ccco2)Cc2cccs2)cc1 (configuration not stated),3,-36,77*,-3,4,3
O=C(OCCCOC(=O)c1ccc(Br)o1)c1ccc(Br)o1,-1,5,-1,-1,6,-5
CCOc1ccc(NC(=O)CNC(=O)c2nn(-c3ccc(OC)cc3)c(=O)c3ccccc23)cc1,2,23,25,5,1,8
C=CC[n+]1c(-c2ccc(OCC)cc2)csc1NNC(=O)Nc1ccccc1,4,10,?,7,9,99*
Cc1ccc(NC(=S)NCc2cccnc2)cc1,1,15,-3,-5,1,-3
CC1(C)COCN1S(=O)(=O)c1ccc(C(=O)Nc2nnc(-c3ccc(Cl)s3)o2)cc1,2,15,44,79*,12,.
Cc1ccc(N(CC(=O)N2CCCC2)S(C)(=O)=O)c(C)c1,1,21,-6,-12,2,-4
Cc1ncsc1C(=O)N1CCCC(C(=O)c2ccc3ccccc3c2)C1 (configuration not stated),4,20,-7,3,1,-5
CC(C)(C)/C(COc1ccccc1[N+](=O)[O-])=N/O,4,18,.,-4,2,-5
COc1ccc2[nH]c(C)c(CCNC(=S)Nc3cccc(C)c3)c2c1,5,46,-7,-4,-3,.
Cc1ccc(NC(=O)c2noc(C(C)C)c2[N+](=O)[O-])cc1,4,3,0,92*,-1,0
Cn1c(N)c(C(=O)CCl)c(=O)n(Cc2ccccc2)c1=O,-1,26,-7,5,-1,-14
COc1ccc(-n2sc3c(c2=S)-c2cc(OC)ccc2NC3(C)C)cc1,7,28,129*,6,2,6
O=C(NNC(=O)c1ccccc1O)c1ccc(-c2ccc([N+](=O)[O-])cc2)o1,2,43,-5,91*,2,.
CCCCNC(=O)NCc1cnn(C)c1C,1,-10,-10,-5,-4,0
SMILES,PP5 primary,Mdm2-MdmX inh,CSC inhib,Calb FLC,PP1 inh,Beta cell apopt
CS(=O)(=O)N(CC(=O)N1CCCC1)c1ccccc1Br,0,-1,-8,9,-1,3
Oc1ccc(N=Nc2c(O)ccc3ccccc23)cc1,5,16,78*,25,1,21
COCCn1c(=O)[nH]c(=O)c2cc(C(=O)c3cc(Cl)ccc3O)cnc21,-2,20,-5,89*,0,3
COc1ccccc1NC(=O)C(C)OC(=O)C1COc2ccccc2O1 (configuration not stated),-4,0,.,.,-6,0
Cc1cc(N2C(=O)C(O)=C(C(=O)c3cc4ccccc4o3)C2c2ccc(Br)cc2)no1 (configuration not stated),2,17,6,40,26*,-1
Cc1ccc(NC(=S)Nc2ccc(C(C)C)cc2)cc1S(=O)(=O)N1CCCCCC1,-2,0,75*,-2,5,27

# Screening data as filed in PubChem BioAssay.
